Source: PubChem (NMMLSC)
GRK2 inh = human GRK2 inhibition via aptamer displacement; inhibition of aptamer binding, % at 10 µM; bead flow cytometry, FAM-aptamer displacement from GRK2; P25098; 0.59% of 330,000 active; AID 488847;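 active = inhibition of aptamer binding above 40%, roughly 3 SD of noise, on plates passing a quality check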;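 note: median bead fluorescence of bound FAM aptamer so fluorescent compounds give negative values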
Target sequence (P25098 whole entry, looked up): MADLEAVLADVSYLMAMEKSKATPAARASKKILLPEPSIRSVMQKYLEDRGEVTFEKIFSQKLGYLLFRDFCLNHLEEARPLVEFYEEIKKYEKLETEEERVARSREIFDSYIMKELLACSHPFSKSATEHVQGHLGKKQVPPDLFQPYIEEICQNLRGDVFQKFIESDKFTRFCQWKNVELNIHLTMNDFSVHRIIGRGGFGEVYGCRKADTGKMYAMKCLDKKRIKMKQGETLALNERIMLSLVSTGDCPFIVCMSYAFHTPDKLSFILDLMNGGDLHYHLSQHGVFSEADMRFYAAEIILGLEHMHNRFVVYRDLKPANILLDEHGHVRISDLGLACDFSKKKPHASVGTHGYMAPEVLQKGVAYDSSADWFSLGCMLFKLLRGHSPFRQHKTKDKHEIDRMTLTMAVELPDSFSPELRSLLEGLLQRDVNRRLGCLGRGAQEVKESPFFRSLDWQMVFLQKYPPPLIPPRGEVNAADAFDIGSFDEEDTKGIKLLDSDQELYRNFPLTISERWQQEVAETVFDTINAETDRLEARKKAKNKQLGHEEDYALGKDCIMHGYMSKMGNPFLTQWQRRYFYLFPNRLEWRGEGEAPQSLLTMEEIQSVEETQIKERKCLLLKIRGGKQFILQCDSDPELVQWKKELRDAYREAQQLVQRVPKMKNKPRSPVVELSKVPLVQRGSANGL
MEKK2 WT-MEK5 = raises or lowers MEK5 binding to wildtype human MEKK2 PB1 domain; 1.1% of 290,000 active; AID 1531; bead flow cytometry, Alexa488-MEK5 binding to MEKK2 WT; actives lie on both sides; Q9Y2U5; binding response (% of control), % at 10 µM; in the data active = binding response below about 67% or above about 130%
MEKK2mut PB1 HTS = signal of MEK5 binding to mutant human MEKK2 PB1 domain. bead flow cytometry, Alexa488-MEK5 binding to MEKK2 mutant. percent response, % at 10 µM. 0.35% of 290,000 active; in the data active = percent response above about 24%, passing the limit was not always enough
MEKK3 PB1 HTS = MEKK3-MEK5 PB1 interaction, increase or decrease | binding response (% of control), % at 10 µM | Q99759 | bead-based flow cytometry, Alexa488-MEK5 binding to MEKK3; actives lie on both sides; 0 = blocked by unlabeled MEK5, 100 = vehicle | 1.4% of 290,000 active;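 active = binding response more than 3 SD above or below the average of its plate-row segment, actives on both sides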;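 note: Alexa488 bead fluorescence after subtracting the streptavidin-only scavenger bead signal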
MEKK2wt confirm = raises or lowers MEK5 binding to wildtype human MEKK2, retest | shares compounds with MEKK3 PB1 HTS | bead flow cytometry, Alexa488-MEK5 binding to MEKK2 WT; actives lie on both sides | binding response (% of control), % at 10 µM | 2.4% of 5,900 active; in the data active = binding response below about 16% or above about 210%; inactive = in between
MEKK2mut confirm = signal of MEK5 binding to mutant human MEKK2, retest; 2% of 5,900 active; shares compounds with MEKK3 PB1 HTS; percent response, % at 10 µM; bead flow cytometry, Alexa488-MEK5 binding to MEKK2 mutant; in the data active = percent response mostly above about 71%, no sharp cut-off; inactive = mostly below about 38%;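 note: higher means compound restores mutant binding toward wildtype level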
MEKK3 confirm = MEKK3-MEK5 PB1 inhibition, single concentration confirmation | 1.8% of 5,900 active | AID 1894 | bead flow cytometry, Alexa488-MEK5 binding to MEKK3; stronger effect = lower value | shares compounds with MEKK3 PB1 HTS | binding response (% of control), % at 10 µM;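 active = binding response below 72% of control, or above a set upper limit, though filed actives all read lower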
Of the large screens only hits and unclear results are named; the others gave an inactive call (follow-up assays come after a bar, where shown); [ ] = dose if it differs, or a comment. This is a sample that favours compounds with a hit; in the whole collection about 2.5% have one here.

COc1ccc(Cl)cc1NC(=O)NC(C)C	MEKK3 PB1 HTS 47[inhibitor] | MEKK2wt confirm inactive | MEKK2mut confirm inactive | MEKK3 confirm inactive
COc1ccc(C)cc1S(=O)(=O)N1CCCCCC1	MEKK3 PB1 HTS 129 | MEKK2wt confirm inactive | MEKK2mut confirm inactive | MEKK3 confirm inactive
CN1C2C(Br)CCCCN2c2ccc(F)cc2S1(=O)=O (stereo not drawn)	none
CC(=O)c1oc2ccccc2c1NC(=O)CN1CCCCC1	MEKK2 WT-MEK5 3.0[inhibitor], MEKK3 PB1 HTS 4.0[inhibitor] | MEKK2wt confirm inactive | MEKK2mut confirm inactive | MEKK3 confirm inactive
Cc1cccc(C)c1NC(=O)CS(=O)CC(=O)NC1CCCc2ccccc21 (stereo not drawn)	MEKK3 PB1 HTS 132 | MEKK2wt confirm inactive | MEKK2mut confirm inactive | MEKK3 confirm inactive
C=CCn1c(SCCN2CCCC2)nc2c([nH]c3ccccc32)c1=O	MEKK3 PB1 HTS 50[inhibitor] | MEKK2wt confirm inactive | MEKK2mut confirm inactive | MEKK3 confirm inactive
CCOC(=O)C1CCCCN1S(=O)(=O)c1cc2c(cc1C)NC(=O)CO2 (stereo not drawn)	none
COc1ccc(NC(=O)[C@H](C)NC(=O)C2CCN(S(=O)(=O)c3ccc(C)cc3)CC2)cc1OC	none
CCCCCC(O)CCc1n[nH]c(=S)n1-c1ccccc1 (stereo not drawn)	none
O=C(COc1ccc(S(=O)(=O)N2CCCC2)cc1)NCc1ccccn1	none
CCOc1cc(C(=O)NC(C)CCc2ccccc2)cc(OCC)c1OCC (stereo not drawn)	none
COCCNC(=S)N1C2CCC1CC(NC(=O)NC13CC4CC(CC(C4)C1)C3)C2 (stereo not drawn)	none
COc1cc(NC(=O)COc2ccc(-n3cnnn3)cc2)cc(OC)c1OC	none (no result: MEKK2 WT-MEK5, MEKK2mut PB1 HTS, MEKK3 PB1 HTS)
COc1ccc(C2CC(c3cccs3)=NN2C(=O)CSc2nc3ccccc3o2)cc1 (stereo not drawn)	none
CN1C(=O)c2ccc(Oc3ccccc3)cc2C1=O	none (no result: MEKK2 WT-MEK5, MEKK2mut PB1 HTS, MEKK3 PB1 HTS)
CC(C)C(C(=O)O)N1CCS(=O)(=O)CC1 (stereo not drawn)	none
CC(OC(=O)c1cccs1)C(=O)NCc1ccccc1 (stereo not drawn)	MEKK3 PB1 HTS 131 | MEKK2wt confirm inactive | MEKK2mut confirm inactive | MEKK3 confirm inactive
Nc1ccn(CC(=O)N[C@H](CO)Cc2c[nH]c3ccccc23)c(=O)n1	none (no result: MEKK2 WT-MEK5, MEKK2mut PB1 HTS, MEKK3 PB1 HTS)
COc1cc(OC)c2ccc(=O)oc2c1C(CCN1CCCC1)c1ccc(N(C)C)cc1 (stereo not drawn)	none
COc1ccccc1C(=O)NNC(=O)C1CC=CCC1 (stereo not drawn)	MEKK2 WT-MEK5 38[inhibitor], MEKK3 PB1 HTS 25[inhibitor] | MEKK2wt confirm inactive | MEKK2mut confirm inactive | MEKK3 confirm inactive
CC(C)NC(=S)N1CCN(Cc2ccc3c(c2)OCO3)CC1	none
CCCCN(CC)CCNC(=O)c1cc2c(-c3ccc(Cl)cc3)nn(C)c2s1	MEKK2 WT-MEK5 198, MEKK2mut PB1 HTS 47 | MEKK2wt confirm inactive | MEKK2mut confirm 98 | MEKK3 confirm inactive
Cc1occc1C(=O)N1CCN(S(=O)(=O)c2ccccc2)CC1	none
CCOC(=O)CC(NC(=O)c1cc2cccc(OC)c2oc1=O)c1cccc([N+](=O)[O-])c1 (stereo not drawn)	MEKK3 PB1 HTS 135 | MEKK2wt confirm inactive | MEKK2mut confirm inactive | MEKK3 confirm inactive
O=C(CCC(=O)c1cccs1)Nc1ncccc1O	none (no result: MEKK2 WT-MEK5, MEKK2mut PB1 HTS, MEKK3 PB1 HTS)
O=C(NCCN1C(=O)S/C(=C\c2ccc(OC(F)F)cc2)C1=O)[C@@H]1CCCN1C(=O)c1cccs1	MEKK3 PB1 HTS 131 | MEKK2wt confirm inactive | MEKK2mut confirm inactive | MEKK3 confirm inactive
O=C(CSc1nnc(-c2ccccc2)o1)c1ccc2c(c1)OCCO2	MEKK3 PB1 HTS 80[inhibitor] | MEKK2wt confirm inactive | MEKK2mut confirm inactive | MEKK3 confirm inactive
Cc1cccc(NC(=O)CSCC(=O)Nc2cccc3ncccc23)c1	none (no result: MEKK2 WT-MEK5, MEKK2mut PB1 HTS, MEKK3 PB1 HTS)
CSc1ccc(/C=C/C(=O)NC(=O)c2ccccc2O)cc1	MEKK3 PB1 HTS 128 | MEKK2wt confirm inactive | MEKK2mut confirm inactive | MEKK3 confirm inactive
CCOc1ccc(Nc2cc(C)c3ccccc3n2)cc1	none
CCCCCCCCCCCCCCCC[n+]1ccc(C(N)=O)cc1	MEKK2 WT-MEK5 139 | MEKK2wt confirm inactive | MEKK2mut confirm inactive | MEKK3 confirm inactive
O=[N+]([O-])c1ccc(-c2ccc(/C=N/Nc3nc(N4CCCCC4)nc(N4CCCCC4)n3)o2)cc1	MEKK2mut PB1 HTS 99 (no result: GRK2 inh) | MEKK2wt confirm inactive | MEKK2mut confirm inactive | MEKK3 confirm inactive
CCOC(=O)CCC(=O)NCc1ccc2[nH]c(C)cc2c1	MEKK3 PB1 HTS 82[inhibitor] | MEKK2wt confirm inactive | MEKK2mut confirm inactive | MEKK3 confirm inactive
COc1ccccc1Oc1ccc(N2CC(C(=O)OCC(=O)c3ccccc3)CC2=O)cc1 (stereo not drawn)	MEKK2 WT-MEK5 9.0[inhibitor], MEKK3 PB1 HTS 6.0[inhibitor] | MEKK2wt confirm inactive | MEKK2mut confirm inactive | MEKK3 confirm inactive
COc1ccc(C2C(C(=O)N3CCCCC3)CC(=O)N2c2ccc(OC)cc2)cc1 (stereo not drawn)	MEKK3 PB1 HTS 127 | MEKK2wt confirm inactive | MEKK2mut confirm inactive | MEKK3 confirm inactive
O=[N+]([O-])c1cc(S(=O)(=O)NCCN2CCOCC2)ccc1Cl	none
COc1cc(/C=c2\sc3nc(=O)c(-c4ccccc4)nn3c2=O)ccc1OCCC(C)C	MEKK3 PB1 HTS 140 | MEKK2wt confirm inactive | MEKK2mut confirm inactive | MEKK3 confirm inactive
CCN1CCN(Cc2ccc(NC(=O)c3ccc(C)c(NC(=O)c4cc(-c5ccc(Br)cc5)n[nH]4)c3)cc2C(F)(F)F)CC1	MEKK2 WT-MEK5 150, MEKK2mut PB1 HTS 75 | MEKK2wt confirm 239 | MEKK2mut confirm 126 | MEKK3 confirm inactive
Clc1nc(-c2cccnc2)nc2scc(-c3ccccc3)c12	none
COc1ccc(NC(=O)c2nc3nc(C)cc(C(F)F)n3n2)cc1OC	none
C#CCOCCOCCOCCNc1nc(N2CCN(C(=O)[C@H]([C@@H](C)CC)n3cc(CCCN=C(N)N)nn3)CC2)nc(N2CCN(C(=O)[C@H](CCCCN)n3cc(CCCC)nn3)CC2)n1	MEKK2 WT-MEK5 172 | MEKK2wt confirm inactive | MEKK2mut confirm inactive | MEKK3 confirm inactive
Cc1cccc(NC(=O)CSc2nc3nc4c(cc3c(=O)n2-c2ccccc2)CCCC4)c1	MEKK3 PB1 HTS 132 | MEKK2wt confirm inactive | MEKK2mut confirm inactive | MEKK3 confirm inactive
CC1CCN(S(=O)(=O)c2ccc(NC(=O)C3CCN(C(=O)c4ccco4)CC3)cc2)CC1	none
COc1ccc(CNC(=O)CN(Cc2ccccc2)C(=O)CCC(=O)Nc2nccs2)cc1	none
O=c1oc(-c2ccc(O)c(O)c2)cc2cccc(O)c12	none (no result: MEKK2 WT-MEK5, MEKK2mut PB1 HTS, MEKK3 PB1 HTS)
CCNCc1ccc(OCc2cccs2)c(OCC)c1	none
Cc1ccc(C(C(=O)NC2CCCCC2)N(C(=O)Cc2c[nH]c3ccccc23)c2ccccc2C)o1 (stereo not drawn)	MEKK3 PB1 HTS 128 | MEKK2wt confirm inactive | MEKK2mut confirm inactive | MEKK3 confirm inactive
